# Experimental data published in the supplement of paper PMC11383364.
# ± gives the standard deviation of the averaged measurements.
# System: SUM149
# Test: percent difference in area under dose-response curve of relative cell number, RPMI vs HPLM; higher = drug relatively more effective in HPLM than RPMI (negative = less effective in HPLM)
# Conditions: treatment time: 72 h; dose range: 10-point, 1 nM to 20 µM; media compared: RPMI vs HPLM
# Protocol: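 SUM149 triple-negative breast cancer cells, 500 cells/well in 384-well plates, were grown in RPMI or human plasma-like medium (HPLM) with 5% dialyzed FBS. They were pin-transferred with an anticancer plus metabolic-inhibitor library in 10-point dose series (20 µM to 1 nM). After 72 h, cells were fixed, stained with bisbenzimide and counted by Acumen plate cytometry. The AUC of relative survival vs dose was computed per medium, and the percent difference in AUC between RPMI and HPLM is reported.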
row,SMILES,percent difference in area under dose-response curve
1,C[S+]([O-])CCCCN=C=S (centres undefined) [Sulforaphane],-4.37%
2,Cc1sc2c(c1C)C(c1ccc(Cl)cc1)=N[C@@H](CC(N)=O)c1nnc(C)n1-2,-25.8%
3,CC(=O)c1c(O)c(C)c(O)c(Cc2c(O)c3c(c(C(=O)/C=C/c4ccccc4)c2O)OC(C)(C)C=C3)c1O [Rottlerin],-6.49%
4,c1ccc2c(c1)[I+]c1ccccc1-2 [Diphenyleneiodonium_chloride],-42%
5,CCCCCC[C@H]1C(=O)O[C@H](C)[C@H](NC(=O)c2cccc(NC=O)c2O)C(=O)O[C@@H](C)[C@@H]1OC(=O)CC(C)C [Antimycin_A],-6.05%
6,O=C(O)CCCc1ccc(N(CCCl)CCCl)cc1 [Chloroambucil],-5.32%
7,Cc1cc2c(C(C)C)c(O)c(O)c(C=O)c2c(O)c1-c1c(C)cc2c(C(C)C)c(O)c(O)c(C=O)c2c1O [Gossypol],-5.85 ± 4.1%
8,C/C=C(/C)C(=O)O[C@H]1C(C)=C2[C@H]([C@@H]1OC(=O)CCCCCCC)[C@@](C)(OC(C)=O)C[C@H](OC(=O)CCC)[C@@]1(O)[C@H]2OC(=O)[C@@]1(C)O [Thapsigargin],-31.9%
9,C=C(C)[C@H]1Cc2c(ccc3c2O[C@@H]2COc4cc(OC)c(OC)cc4[C@@H]2C3=O)O1 [Rotenone],-23%
10,CC[C@@H]1/C=C/C=C/C[C@H](C)[C@H](O)[C@](C)(O)C(=O)[C@H](C)[C@@H](O)[C@H](C)C(=O)[C@H](C)[C@@H](O)[C@H](C)/C=C/C(=O)O[C@H]2[C@@H](C)[C@@H](CC1)O[C@@]1(CC[C@@H](C)[C@@H](C[C@H](C)O)O1)[C@@H]2C [Oligomycin_A],-41%
11,NC(=O)c1ccc(N)nc1 [6_Aminonicotinamide],-3.77%
12,CC(=O)N[C@H]1[C@@H](O[C@@H]2O[C@H](CC(O)[C@H]3O[C@@H](n4ccc(=O)[nH]c4=O)[C@H](O)[C@@H]3O)[C@H](O)[C@H](O)[C@H]2NC(=O)/C=C/CC(C)C)O[C@H](CO)[C@@H](N)[C@@H]1O (some centres undefined) [Tunicamycin],-6.39%
13,C/C(=C\c1csc(C)n1)[C@@H]1C[C@@H]2O[C@@H]2CCC[C@H](C)[C@H](O)[C@@H](C)C(=O)C(C)(C)[C@@H](O)CC(=O)O1 [Epothilone_A],-32.6%
14,O=C1CSC(c2ccccc2Cl)c2cc(Cl)ccc2N1 (centres undefined),4.73%
15,CC(C)[C@]12O[C@H]1[C@@H]1O[C@]13[C@]1(O[C@H]1C[C@H]1C4=C(CC[C@@]13C)C(=O)OC4)[C@@H]2O [Triptolide],-67%
16,Cn1c(CCCC(=O)O)nc2cc(N(CCCl)CCCl)ccc21 [Bendamustine_HCL],-4.52%
17,O=S(=O)(CC1CS1)c1ccc(Oc2ccccc2)cc1 (centres undefined),4.58%
18,CCOc1ccccc1-n1c(C(C)N2CCN(C(=O)COc3ccc(Cl)cc3)CC2)nc2ccccc2c1=O (centres undefined) [Erastin],-2.91%
19,N#Cc1cn([C@@H]2O[C@H](CO)[C@@H](O)[C@H]2O)c2ncnc(N)c12 [Toyocamycin],-27.1%
20,CC1=CC(=O)c2c(O)cccc2C1=O [Plumbagin],-4.04%
21,[N-]=[N+]=CC(=O)OC[C@H](N)C(=O)O [Azaserine],-16.2%
22,C/C(=C\c1csc(C)n1)[C@@H]1C[C@@H]2O[C@]2(C)CCC[C@H](C)[C@H](O)[C@@H](C)C(=O)C(C)(C)[C@@H](O)CC(=O)O1 [Epothilone_B],-49.1%
23,S=C=NCCc1ccccc1,-5.8%
24,Oc1cc(Cl)ccc1Oc1ccc(Cl)cc1Cl [Triclosan],2.04%
